HT1080 IDH1KD tx – HT-1080 IDH1 knockdown cell toxicity (counter line); Potency, µM (series often up to 46.1 µM), for the others: at the top dose activity, negative = toxicity, actives largely listed as cytotoxic; AID 686971; HT-1080 IDH1 knockdown viability, ATP luminescence, 48 h; 2% of 360,000 active;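 note: potency is the fitted concentration of half-maximal effect; 0% = DMSO wells and -100% = cell-free medium wells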
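CellTiter-Glo luminescence after 48 h compound exposure at 37 degrees C of IDH1-knockdown HT-1080 cells in 5% FBS RPMI. %Activity scaled between DMSO wells and cell-free media wells, with curves fitted and assigned curve classes.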
IL1B secr inh – inflammasome signaling inhibition, IL-1 beta readout | 4.7% of 360,000 active | AID 743279 | activity change, % at 57.5 µM | THP-1 LPS/ATP IL-1B secretion, AlphaLISA, 16 h; hits give low values; in the data active = activity change below about -50%; inconclusive = mostly about -30% to -49%
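THP-1 cells pretreated 1 hr with compounds (up to 57.5 uM final), then stimulated with LPS (250 ng/mL final) plus ATP (1.25 mM final); secreted IL-1B measured by AlphaLISA after 16 hr, decreased signal indicating inhibition.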
DT40 TDP1 no CPT – qHTS for Inhibitors of human tyrosyl-DNA phosphodiesterase 1 (TDP1): qHTS in cells in absence of CPT; DT40 Tdp1-/- hTDP1 cells, no CPT, ATP luminescence, 48 h; 15% of 420,000 active; AID 686978, 2013; Potency, µM (doses to about 46.2 µM), for inactives: top-dose activity change, negative = growth inhibition, hits mostly inhibitors; note: potency is the fitted concentration of half-maximal effect; nearly all actives have a fitted effect of over 55% in size
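Stably hTDP1-transfected Tdp1-null chicken DT40 cells were treated with library compounds minus camptothecin and grown for at least 48 hr at 37 °C, after which cellular ATP was quantified by luminescence.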
DT40 TDP1 CPT – DT40-hTDP1 cell growth loss with CPT; chicken DT40 Tdp1-/-;hTDP1 cells + 20 nM CPT, ATP luminescence, 48 h; Potency, µM (titrated, usually from 46.2 µM), for the others: top-dose activity change, negative = growth inhibition, usual class: inhibitors; 12% of 420,000 active; AID 686979; note: potency is the fitted concentration of half-maximal effect; nearly all actives have a fitted effect of over 55% in size
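Chicken DT40 Tdp1-/- cells complemented with human TDP1, 400 cells/well, exposed to compounds plus 20 nM camptothecin for at least 48 h at 37 C; viability read as ATP content by CellTiter-Glo luminescence.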
HT1080-NT tox – kills 2HG-producing HT-1080-NT fibrosarcoma cells | HT-1080-NT fibrosarcoma viability, CellTiter-Glo ATP luminescence, 48 h | Potency, µM (doses to about 46.1 µM), inactives show at the top dose activity, negative = less viability, most hits filed as cytotoxic | 1.6% of 360,000 active | AID 686970;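 note: NT is the 2HG producing partner of a matched IDH1 knockdown line; potency is the fitted concentration of half-maximal effect; 0% = DMSO-treated cells and -100% = media-only wells without cells; nearly all actives have a fitted effect of over 55% in size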
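Read-out is CellTiter-Glo luminescence after 10 minutes at room temperature, following 48 hours' compound treatment of HT-1080-NT cells (750 cells/well, RPMI, 5% FBS, 37 degrees C).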
* marks the source's active call; other numbers are inactive results; ? = inconclusive; / = no result given; [ ] = another dose, or the depositor's remark. This is a sample that favours compounds with a hit; in the whole collection about 19% have one here. Unless noted, calls come from the whole dose curve; as a rule, active = well fitted curve in the direction sought with a large enough effect; inconclusive = small, poorly fitted or top-dose-only effect, or another doubt; inactive = no such curve, though single readings can be large; an effect the other way counts as inactive or inconclusive. Unless noted, % is set by controls: 0 for no effect and ±100 for the full control effect.

SMILES | HT1080 IDH1KD tx | IL1B secr inh | DT40 TDP1 no CPT | DT40 TDP1 CPT | HT1080-NT tox
CC(C)(C)c1ccc(C(=O)Nc2ccc(F)cc2)s1 | -20% | -62* | 15µM* | 0% | -19%
COC(=O)c1c(NC(C)=O)sc2c1CCN(Cc1ccccc1)C2 | -4% | 15 | -19% | -4% | 4%
COc1cccc(N2CC(NC(=O)c3ccco3)CC2=O)c1 (stereo unspecified) | / | / | -4% | -12% | /
COc1ccc(N2CCN(C(=O)c3ccc(Cl)c(S(=O)(=O)N4CCCC4)c3)CC2)cc1 | -2% | 8 | ? | ? | -6%
Cc1ccc(CN(C(=O)c2ccc(Cl)c([N+](=O)[O-])c2)C2CCS(=O)(=O)C2)o1 (stereo unspecified) | -24% | -95* | 5% | 3% | -29%
CCOC(=O)N1CCC2(CC1)C(C(=O)C13CC4CC(CC(C4)C1)C3)C2(C#N)C#N (stereo unspecified) | -1% | -54* | ? | ? | -3%
C#CCOCCOCCOCCNc1nc(N2CCN(C(=O)CCCCCCCCCCNC(=O)[C@H](CCCCN)n3cc(CCCC(=O)O)nn3)CC2)nc(N2CCN(C(=O)CCCCCCCCCCNC(=O)[C@@H]([C@H](C)O)n3cc(C)nn3)CC2)n1 | 3% | 0 | -1% | -10% | 2%
C[C@H]1CCCCO[C@H](CN(C)Cc2ccncc2)[C@@H](C)CN([C@@H](C)CO)C(=O)c2cc(NS(=O)(=O)c3ccccc3)ccc2O1 | 4% | -12 | ? | 4% | 1%
C=C1CC(Cn2cc(Br)c(=O)[nH]c2=O)(c2ccc(-c3ccccc3)cc2)OC1=O (stereo unspecified) | 1.6µM* | -2 | 0.026µM* | 0.033µM* | 2.3µM*
CCOc1ccc(CCNC(=O)c2cccc(-n3c(C)nc4cccnc43)c2C)cc1 | / | / | 15µM* | 21µM* | /
C#CCOCCOCCOCCNc1nc(N2CCOCC2)nc(N2CCN(C(=O)[C@H](CCCCN)n3cc(CCCC)nn3)CC2)n1 | 11% | 12 | 1.3µM* | 0.21µM* | 11%
CC(=O)Nc1ccc(C(=O)N/N=C/c2ccccc2OC(=O)c2ccc(Cl)cc2)cc1 | 23µM* | 71 | 10µM* | 9.2µM* | ?
CCOC(=O)c1cccc(NS(=O)(=O)c2cc(Br)cc3c2N(C(=O)C2CC2)CC3)c1 | / | / | 23µM* | ? | /
Cc1cccc(C)c1OC(=O)CSc1nnc(-c2ccc3c(c2)OCO3)o1 | / | / | -18% | -21% | /
COc1ccc(CCNC(=O)c2c(O)nc3cc(C)ccn3c2=O)cc1OC | / | / | -30% | -7% | /
COc1cc(/C=N/Nc2ccccc2)ccc1O | 21µM* | 21 | -2% | 1% | ?
CC1CN(C(=O)c2cccc(S(=O)(=O)N3CCN(c4ccccc4)CC3)c2)CC(C)O1 (stereo unspecified) | 2% | 40 | ? | 15µM* | 9%
CC(C)c1ccc(NC(=O)CSc2nc(=O)[nH]c3c2CCCC3)cc1 | -10% | 12 | 21µM* | ? | -7%
Cc1ncc([N+](=O)[O-])n1CC(=O)N/N=C/c1ccc(F)cc1 | -2% | 0 | 21% | -1% | -5%
CCCCn1c2c(c(=O)n(C)c1=O)C(CC(=O)OCC(=O)Nc1cccc(C(F)(F)F)c1)C(=O)N2 (stereo unspecified) | -5% | 22 | -24% | 11% | -15%
CCOC(=O)N1CCC(NC(=O)C2CCCN(c3nc4ccccc4o3)C2)CC1 (stereo unspecified) | -3% | -5 | -18% | -9% | -4%[9.24 µM]
O=C(CC(Nc1cccc(Cl)c1Cl)C(=O)O)c1ccccc1 (stereo unspecified) | 0% | 37 | 12% | -22% | -17%
Cc1ccc(C(=O)N(CC(=O)NC2CCCC2)c2ccccc2C)s1 | 2% | -11 | ? | ? | 12%
COc1ccccc1NC(=O)CCCOc1cc(=O)n(C)c2ccccc12 | / | / | 21µM* | ? | /
COCCNc1nc(Oc2ccccc2)c2sccc2n1 | 2% | -14 | 23µM* | 29µM* | 7%
SMILES | HT1080 IDH1KD tx | IL1B secr inh | DT40 TDP1 no CPT | DT40 TDP1 CPT | HT1080-NT tox
O=C(CN1CCN(CC(=O)Nc2ccccc2Cc2ccccc2)CC1)Nc1ccccc1Cl | 17% | 16 | 12µM* | 10µM* | 11%
COC(=O)C1=C(C)NC(=O)NC1c1ccc2c(c1)OCO2 (stereo unspecified) | 9% | -4 | 4% | 13% | 1%
CC1CCC2C(C1)Nc1c(C(=O)O)cccc1C2(C)C (stereo unspecified) | 4% | -7 | 0% | -4% | 0%
CCOC1=C2[C@H](c3ccc(Cl)cc3)N(S(=O)(=O)c3ccc(C)cc3)C[C@H]2n2c(=O)n(-c3ccccc3)c(=O)n2C1 | 20% | -8 | -18% | ? | 25%
Cc1ccc(-c2c[n+](CC(=O)Nc3c(C)cccc3C)c3n2CCC3)cc1 | -7% | -64* | ? | ? | -6%
Cc1cc(Nc2ccc(Cl)cc2)nc(NCc2ccccc2)n1 | ? | ? | 8.2µM* | 7.3µM* | ?
O=C1N/C(=N/O)S/C1=C/c1cccc([N+](=O)[O-])c1 | -23% | -15 | -5% | 10% | -21%
O=C(O)CC(NC(=O)Cc1ccccc1)c1cc([N+](=O)[O-])ccc1Cl (stereo unspecified) | 12% | 15 | -7% | 4% | 2%
COCCNC(=O)C1(C)CCN(C(=O)c2cccc(C)c2C)C1 (stereo unspecified) | 14% | 12 | -3% | ? | ?
Cc1ccc(CNS(=O)(=O)c2ccc3c(c2)C(C)(C)C(=O)N3C)cc1 | -2% | 14 | -27% | 8% | 17%
C[C@@H]1CN([C@H](C)CO)S(=O)(=O)c2ccc(-c3ccc(C(=O)N(C)C)cc3)cc2O[C@H]1CN(C)C(=O)Cc1ccccn1 | 10% | 0 | 2% | 6% | 20%
O=C(CCN1CCCCC1=O)NC1CCCN(Cc2ccc(Cl)cc2)C1 (stereo unspecified) | 18% | 0 | 5% | 6% | 10%
Cc1cc(C(C)(C)C)oc1C(=O)N(CC(=O)NC1CCCC1)c1c(C)cccc1C | ? | -27 | 5.2µM* | 12µM* | ?
Cc1nc(SCc2ccc(F)cc2)c2oc3ccccc3c2n1 | 10% | -4 | -8% | -2% | 18%
Cc1cccc(C(=O)N2CCc3cc(CNS(=O)(=O)c4ccc(Cl)s4)ccc32)c1 | / | / | 23µM* | 23µM* | /
COc1ccc(N2CCN(C(=O)CSc3nnc4c(C)cc5ccccc5n34)CC2)cc1 | -2% | 16 | 13µM* | 16µM* | -4%
COc1cc(-c2cnc3c(NC=O)cc(-c4cccc(NC(C)=O)c4)cn23)cc(OC)c1OC | ? | 157 | 0.52µM* | 0.52µM* | ?
COc1cccc(NC(=O)c2ccccc2)c1 | 1% | -1 | 10% | 1% | 0%
Cc1ccc(C(O)(c2ccccc2)c2ccccc2C(C)N(C)C)c(C)c1 (stereo unspecified) | ? | -68* | 18µM* | ? | ?
CC1CCN(C(=O)Cn2c(=O)n(CCc3ccccc3)c(=O)c3ccccc32)CC1 | -11% | 5 | 16µM* | 15µM* | -10%
Fc1ccc(Nc2nc(NCc3ccco3)c3ccccc3n2)cc1 | -18% | -102* | 6.5µM* | 9.2µM* | ?
COCCn1c(=O)c(-c2cc(F)cc(F)c2)nc2cnc(OC)nc21 | / | / | -9% | 5% | /
O=C(/C=C/c1ccc(Cl)cc1Cl)N(Cc1ccccc1)C1CCS(=O)(=O)C1 (stereo unspecified) | ? | ? | ? | ? | -25%

Compound activity: PubChem BioAssay, National Center for Advancing Translational Sciences (NCATS)
